# Reference: PMC6707232
# Assays:
# Test in all cases: cross-linking mass spectrometry
# Conditions in all cases: not determined
# [1] = molecular target: COPS3 (UniProt Q9UNS2)
# [2] = molecular target: COPS7B (UniProt Q9H9Q2)
# [3] = molecular target: ELOB (UniProt Q15370)
# Chain of UniProt Q15370 (Q15370 whole entry): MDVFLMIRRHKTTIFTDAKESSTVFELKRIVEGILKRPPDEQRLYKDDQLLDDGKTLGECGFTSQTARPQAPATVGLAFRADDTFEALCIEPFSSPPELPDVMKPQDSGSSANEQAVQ
# Chain of UniProt Q9UNS2 (Q9UNS2 whole entry): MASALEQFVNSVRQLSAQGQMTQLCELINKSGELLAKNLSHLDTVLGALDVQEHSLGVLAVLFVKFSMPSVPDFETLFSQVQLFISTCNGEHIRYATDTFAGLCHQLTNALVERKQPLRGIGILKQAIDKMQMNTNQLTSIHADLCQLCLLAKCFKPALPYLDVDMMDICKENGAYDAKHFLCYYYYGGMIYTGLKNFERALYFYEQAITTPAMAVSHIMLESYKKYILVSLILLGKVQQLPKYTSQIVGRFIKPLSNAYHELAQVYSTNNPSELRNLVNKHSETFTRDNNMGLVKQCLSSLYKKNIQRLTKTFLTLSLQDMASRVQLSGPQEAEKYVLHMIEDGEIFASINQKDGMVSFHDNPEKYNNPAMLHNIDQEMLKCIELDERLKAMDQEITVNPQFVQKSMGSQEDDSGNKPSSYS
# Chain of GPS1 (Q13098 whole entry): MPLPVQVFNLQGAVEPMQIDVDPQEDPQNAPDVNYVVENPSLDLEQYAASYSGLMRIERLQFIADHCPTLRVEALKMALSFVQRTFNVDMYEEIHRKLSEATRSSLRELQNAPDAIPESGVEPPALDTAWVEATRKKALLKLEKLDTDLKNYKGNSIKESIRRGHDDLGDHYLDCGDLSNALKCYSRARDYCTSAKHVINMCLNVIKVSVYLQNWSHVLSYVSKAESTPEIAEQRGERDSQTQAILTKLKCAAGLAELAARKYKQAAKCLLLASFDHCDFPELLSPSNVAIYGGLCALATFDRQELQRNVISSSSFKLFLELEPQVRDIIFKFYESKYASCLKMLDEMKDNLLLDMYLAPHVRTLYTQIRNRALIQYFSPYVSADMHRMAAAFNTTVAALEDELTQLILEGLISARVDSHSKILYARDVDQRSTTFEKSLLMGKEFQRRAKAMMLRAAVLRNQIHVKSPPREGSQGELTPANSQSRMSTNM
# Chain of COPS2 (P61201 whole entry): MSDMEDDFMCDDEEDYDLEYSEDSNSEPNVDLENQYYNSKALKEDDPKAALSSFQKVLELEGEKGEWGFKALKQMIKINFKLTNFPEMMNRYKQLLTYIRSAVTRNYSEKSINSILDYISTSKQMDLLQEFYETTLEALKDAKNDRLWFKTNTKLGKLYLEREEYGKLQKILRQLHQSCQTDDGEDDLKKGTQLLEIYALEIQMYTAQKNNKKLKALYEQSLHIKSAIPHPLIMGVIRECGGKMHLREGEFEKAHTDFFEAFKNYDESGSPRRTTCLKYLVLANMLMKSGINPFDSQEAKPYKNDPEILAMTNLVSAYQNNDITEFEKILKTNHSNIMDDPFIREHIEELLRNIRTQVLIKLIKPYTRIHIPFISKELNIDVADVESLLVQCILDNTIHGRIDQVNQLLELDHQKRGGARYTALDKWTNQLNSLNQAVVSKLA
# Chain of UniProt Q9H9Q2 (Q9H9Q2 whole entry): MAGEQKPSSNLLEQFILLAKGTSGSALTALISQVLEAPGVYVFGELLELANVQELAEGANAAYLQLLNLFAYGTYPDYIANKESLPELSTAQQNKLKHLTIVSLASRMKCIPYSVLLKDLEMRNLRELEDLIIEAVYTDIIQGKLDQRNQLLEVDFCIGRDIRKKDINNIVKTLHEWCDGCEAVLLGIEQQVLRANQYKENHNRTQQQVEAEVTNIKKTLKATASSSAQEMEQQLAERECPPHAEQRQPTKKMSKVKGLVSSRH
Substance,cross-linked residues [1],cross-linked residues [2],cross-linked residues [3]
"COPS2, P61201",K426 - K243,K426 - K199,–
"GPS1, Q13098",K467 - K406,–,K158 - K19
